PubChem BioAssay (NCATS)
Results filed as inconclusive are left out. Entries that show only a call come without a potency. The source made the active and inactive calls. The call rests on the fitted dose curve; in most records, active means well fitted inhibition curve with a large enough effect; inconclusive means small, poorly fitted or top-dose-only effect; inactive means flat fitted curve, though single readings scatter.

System: CP265
Experiment: qHTS profiling for inhibitors of Plasmodium falciparum proliferation (AID 504749); further: nearly all actives have a fitted effect of over 60% in size
Conditions: P. falciparum in erythrocytes, SYBR Green DNA, 72 h; series mostly up to 28.7 µM
Procedure, shortened: (§1)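 Readout was DNA-dye fluorescence from lysed cultures, ex 485/em 535 nm. Parasitized red cells had grown 72 h with compound; data scaled between 0.29 uM artemisinin and DMSO wells and corrected using vehicle-only plates.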
Potency means the concentration at half of the fitted maximal effect.

| SMILES | Potency |
| --- | --- |
| CNCCC=C1c2ccccc2CCc2ccccc21 | 7.94 µM (active) |
| C[C@@H]1CN(CCCn2c3ccccc3c3ccccc32)C[C@H](C)N1 | 7.94 µM (active) |
| CC(C)NC[C@@H](O)COc1cccc2ccccc12 | 10 µM (active) |
| CC(C)=CCC1C(=O)N(c2ccccc2)N(c2ccccc2)C1=O | inactive |
| CN1CCN(CCCN2c3ccccc3Sc3ccc(S(=O)(=O)N(C)C)cc32)CC1 | 3.55 µM (active) |
| CN(C)CCOc1ccccc1Cc1ccccc1 | 2.24 µM (active) |
| OC(CCN1CCCCC1)(c1ccccc1)c1ccccc1 | 8.91 µM (active) |
| CCCCCCCCCCCCCCCC[N+](C)(C)CCN(Cc1ccc(OC)cc1)c1ncccn1 | inactive |
| CC/C(=C(/CC)c1ccc(O)cc1)c1ccc(O)cc1 | inactive |

System: CP266
Experiment: as above
Conditions: P. falciparum in erythrocytes, SYBR Green DNA, 72 h; series mostly up to 28.7 µM
Procedure, shortened: as §1

| SMILES | Potency |
| --- | --- |
| CN=C(NC#N)Nc1ccc(C2=NNC(=O)CC2C)cc1 (configuration not stated) | inactive |
| CCCCCCCCCCCCCCNCCO | inactive |
| C[C@@H]1CN(CCCn2c3ccccc3c3ccccc32)C[C@H](C)N1 | inactive |
| CCCOC(C(=O)OC1CCN(C)CC1)(c1ccccc1)c1ccccc1 | inactive |
| CN(C)C(=S)SC(=S)N(C)C | inactive |
| COc1cc2c(cc1OC)C(=O)C(CC1CCN(Cc3ccccc3)CC1)C2 (configuration not stated) | inactive |
| CCCCCCCCCCOCC(O)CN (configuration not stated) | inactive |
| CCOC(=O)COc1ccc2c(C)c(CCN(CC)CC)c(=O)oc2c1Cl | inactive |
| CCN(CC)CCNC(=O)COc1ccc(Cl)cc1 | inactive |
| COC(=O)[C@H]1[C@H]2C[C@H]3c4[nH]c5ccccc5c4CCN3C[C@H]2CC[C@@H]1O | inactive |
| CC(C)NC[C@@H](O)COc1cccc2ccccc12 | inactive |
| CC(C)=CCC1C(=O)N(c2ccccc2)N(c2ccccc2)C1=O | inactive |
| CN1CCN(CCCN2c3ccccc3Sc3ccc(S(=O)(=O)N(C)C)cc32)CC1 | inactive |
| OC(CCN1CCCCC1)(c1ccccc1)c1ccccc1 | inactive |
| CC/C(=C(/CC)c1ccc(O)cc1)c1ccc(O)cc1 | inactive |
| O=C(CCCN1CCC(O)(c2ccc(Br)cc2)CC1)c1ccc(F)cc1 | inactive |
| CC(=O)N/N=C/c1ccc([N+](=O)[O-])o1 | inactive |
| O=C(Nc1ccc(Oc2ccc(Cl)cc2)c(Cl)c1)c1cc(I)cc(I)c1O | inactive |
| CCOC(=O)/C=C(C)/C=C/C=C(C)/C=C/c1c(C)cc(OC)c(C)c1C | inactive |
| CC(C)N=C(N)/N=C(\N)Nc1ccc(Cl)cc1 | inactive |
| CN(C)CC/C=C1\c2ccccc2Sc2ccc(Cl)cc21 | inactive |
| O=C1OCCN1/N=C/c1ccc([N+](=O)[O-])o1 | inactive |

System: CP268
Experiment: as above
Conditions: P. falciparum in erythrocytes, SYBR Green DNA, 72 h; series mostly up to 28.7 µM
Procedure, shortened: as §1

| SMILES | Potency |
| --- | --- |
| CNCCC=C1c2ccccc2CCc2ccccc21 | inactive |
| CCCCc1nc(Cl)c(CO)n1Cc1ccc(-c2ccccc2-c2nn[nH]n2)cc1 | inactive |
| CN=C(NC#N)Nc1ccc(C2=NNC(=O)CC2C)cc1 (configuration not stated) | inactive |
| CO/N=C1\CN(c2nc3c(cc2F)c(=O)c(C(=O)O)cn3C2CC2)CC1CN (configuration not stated) | 12 µM (active) |
| COc1cc2c(cc1OC)C(=O)C(CC1CCN(Cc3ccccc3)CC1)C2 (configuration not stated) | inactive |
| Oc1ccc(O)cc1 | inactive |
| CCOC(=O)COc1ccc2c(C)c(CCN(CC)CC)c(=O)oc2c1Cl | inactive |
| CCN(CC)CCNC(=O)COc1ccc(Cl)cc1 | inactive |
| COC(=O)[C@H]1[C@H]2C[C@H]3c4[nH]c5ccccc5c4CCN3C[C@H]2CC[C@@H]1O | inactive |
| CCN(CC)CCOc1ccc(C(O)(Cc2ccc(Cl)cc2)c2ccc(C)cc2)cc1 (configuration not stated) | 19 µM (active) |
| CC(C)NC[C@@H](O)COc1cccc2ccccc12 | inactive |
| CC(C)=CCC1C(=O)N(c2ccccc2)N(c2ccccc2)C1=O | inactive |
| C#C[C@]1(O)CC[C@H]2[C@@H]3CCc4cc(OC5CCCC5)ccc4[C@H]3CC[C@@]21C | inactive |
| CCCCCCCCCCCCCCCC[N+](C)(C)CCN(Cc1ccc(OC)cc1)c1ncccn1 | inactive |
| CC/C(=C(/CC)c1ccc(O)cc1)c1ccc(O)cc1 | inactive |
| CC(=O)N/N=C/c1ccc([N+](=O)[O-])o1 | inactive |
| O=C(Nc1ccc(Oc2ccc(Cl)cc2)c(Cl)c1)c1cc(I)cc(I)c1O | inactive |
| CCOC(=O)/C=C(C)/C=C/C=C(C)/C=C/c1c(C)cc(OC)c(C)c1C | inactive |
| CC(C)N=C(N)/N=C(\N)Nc1ccc(Cl)cc1 | inactive |
| CN(C)CC/C=C1\c2ccccc2Sc2ccc(Cl)cc21 | inactive |

System: CP269
Experiment: as above
Conditions: P. falciparum in erythrocytes, SYBR Green DNA, 72 h; series mostly up to 28.7 µM
Procedure, shortened: as §1

| SMILES | Potency |
| --- | --- |
| CN=C(NC#N)Nc1ccc(C2=NNC(=O)CC2C)cc1 (configuration not stated) | inactive |
| CCCCCCCCCCCCCCNCCO | inactive |
| CN(C)C(=S)SC(=S)N(C)C | 10.7 µM (active) |
| CO/N=C1\CN(c2nc3c(cc2F)c(=O)c(C(=O)O)cn3C2CC2)CC1CN (configuration not stated) | 5.36 µM (active) |
| COc1cc2c(cc1OC)C(=O)C(CC1CCN(Cc3ccccc3)CC1)C2 (configuration not stated) | inactive |
| CCCCCCCCCCOCC(O)CN (configuration not stated) | inactive |
| CCOC(=O)COc1ccc2c(C)c(CCN(CC)CC)c(=O)oc2c1Cl | inactive |
| CCN(CC)CCNC(=O)COc1ccc(Cl)cc1 | inactive |
| COC(=O)[C@H]1[C@H]2C[C@H]3c4[nH]c5ccccc5c4CCN3C[C@H]2CC[C@@H]1O | inactive |
| CCN(CC)CCOc1ccc(C(O)(Cc2ccc(Cl)cc2)c2ccc(C)cc2)cc1 (configuration not stated) | 15.1 µM (active) |
| C#C[C@]1(O)CC[C@H]2[C@@H]3CCc4cc(OC5CCCC5)ccc4[C@H]3CC[C@@]21C | inactive |
| CC/C(=C(/CC)c1ccc(O)cc1)c1ccc(O)cc1 | inactive |
| CC(=O)N/N=C/c1ccc([N+](=O)[O-])o1 | inactive |
| O=C(Nc1ccc(Oc2ccc(Cl)cc2)c(Cl)c1)c1cc(I)cc(I)c1O | inactive |
| CCOC(=O)/C=C(C)/C=C/C=C(C)/C=C/c1c(C)cc(OC)c(C)c1C | inactive |
| O=C1OCCN1/N=C/c1ccc([N+](=O)[O-])o1 | inactive |
